# Assay outcomes as filed in PubChem BioAssay.
# Shown is part of a subset that was picked to be rich in hits.
# RMI FANCM FP: blocks RMI1/RMI2 complex binding to FANCM MM2 peptide; AID 1159607; 70,000 tested, 0.58% active; FP signal (polarization) at 33 µM; Fluorescence polarization, RMI core complex with F-MM2 peptide; hits give low values; in the data active means FP signal below about 40
# An asterisk follows results filed as active; ! = not active in a repeat.
SMILES,RMI FANCM FP
CC(=O)c1ccc(NC(=O)COc2ccc(-c3nnc(C)o3)cc2)cc1,63
CC(C)(C)NC[C@H](O)COc1cccc2c1CCCC2=O,55
COc1ccc(NC(=O)CC2SC(=N)NC2=O)c([N+](=O)[O-])c1 (stereo not drawn),64
COc1ccccc1Oc1cn[nH]c1-c1ccc(O)cc1O,57
CC(=O)c1cccc(NC(=O)Cc2csc(Nc3cccc(Cl)c3)n2)c1,64
COC(=O)Cn1c(=NC(=O)c2ccc(F)cc2)sc2cc(OC)ccc21,28*
COc1ccc(S(=O)(=O)n2c(SCC(=O)Nc3ccc(C(C)C)cc3)nc3ccc(OC)cc32)cc1,58
O=C(NN1C(=O)/C(=C\C=C\c2ccco2)SC1=S)c1ccc([N+](=O)[O-])cc1,21*
COc1cc(OC)cc(C(=O)NCC(c2cccc3ccccc23)N(C)C)c1 (stereo not drawn),54*
O=C(O)CCCCCNC1=C(n2nnc3ccccc32)C(=O)c2ccccc2C1=O,60
O=C1c2cccc3c([N+](=O)[O-])ccc(c23)C(=O)N1Cc1cccnc1,-13
CCOC(=O)c1ccc(NC(=O)Cc2csc(SCc3ccc(F)cc3)n2)cc1,100
COc1cc(-c2ccc(=O)n(CC(=O)Nc3ccc(F)cc3F)n2)cc(OC)c1OC,56
CC(=O)OC(Cc1ccccc1)NC(=O)CCCC(=O)NC(Cc1ccccc1)OC(C)=O (stereo not drawn),56
COCCCN1COc2ccc3cc(-c4cc(OC)ccc4OC)c(=O)oc3c2C1,35*
COC(=O)c1sccc1N/C=C(\C#N)C(=O)c1ccco1,59
CCOC(=O)/C(=C(/C)Nc1ccc(F)cc1)C1CC(=O)N(c2ccc(C(=O)OCC)cc2)C1=O (stereo not drawn),54
COc1cc(C(C)=O)ccc1OCC(=O)NCCOc1cccc(C(F)(F)F)c1,67
O=C(NNc1nc2c(F)cc(F)cc2s1)c1cc(-c2cccs2)nc2ccccc12,113
O=C(Nc1sc2ccccc2c(=O)c1-c1cccs1)c1ccc([N+](=O)[O-])cc1,-19*
CC1CCc2nc(NC(=O)c3cc(Cl)cc(Cl)c3)sc2C1 (stereo not drawn),55
Cc1ccc(S(=O)(=O)N=c2sc3cccc(C)c3n2C)cc1,55
CO/N=C(/C(=O)NC1C(=O)N2C(C(=O)O)=C(COC(C)=O)CSC12)c1csc(N)n1 (stereo not drawn),59
CCOC(=O)N1CCc2c(sc(NC(=O)CCSc3ccc(Cl)cc3)c2C(N)=O)C1,58
O=c1[nH]c(CSc2nc3ccccc3o2)nc2ccccc12,55
SMILES,RMI FANCM FP
CC(C)(C)c1cc(OC(=O)c2ccc(Cl)cc2)c(C(C)(C)C)cc1OC(=O)c1ccc(Cl)cc1,54
Nc1nc2ncc(=O)[nH]c2c(=O)[nH]1,26*
CCOC(=O)c1ccc(N=Cc2ccc(OC(=O)c3ccc(F)cc3)c(OC)c2)cc1,60
C=CCn1c(SCC(=O)c2cc(C)n(-c3ccc(C)c(C)c3)c2C)nc2scc(-c3ccc(F)cc3)c2c1=O,86
Cc1ccc(-c2csc(NC(=O)CSc3nncc(=O)[nH]3)n2)cc1,55
O=C(CSc1ccccc1[N+](=O)[O-])Nc1cccc(Br)c1,65
O=S(=O)(Nc1ccc(N2CCCCC2)cc1)c1ccc(-c2ccno2)s1,53
COc1ccc(SCC(=O)Nc2ccc(F)cc2F)cc1,52
Cc1nc(N)sc1N=Nc1cc(C(=O)O)cc(C(=O)O)c1,58
NC(=O)c1ccsc1NC(=O)Cc1ccc(F)cc1,55
CC1(C(N)=O)CCC(C(=O)O)C1(C)C (stereo not drawn),57
CN(C)CCCN(C(=O)c1cccc(C(F)(F)F)c1)c1nc2cc3c(cc2s1)OCO3,82
Cc1ccc(C=Nc2sc(C)c(C)c2C#N)s1,62
O=C(COc1ccc(Cl)cc1Cl)NCCn1ncc2c(=O)n(Cc3cccc(C(F)(F)F)c3)cnc21,65
Cn1nc2c(c1NC(=O)COc1ccccc1)CCC2,63
NC(=O)c1ccc[n+](CC(=O)c2ccc(Cl)c(Cl)c2)c1,62
O=C1C=CC(=NS(=O)(=O)c2cc([N+](=O)[O-])ccc2Cl)C=C1,42
CCOC(=O)N1CCN(C(=O)CSc2nc3c(c(=O)n2-c2ccc(OCC)cc2)SCC3)CC1,81
O=[N+]([O-])c1ccccc1-c1ccc(-c2nnc(-c3ccco3)o2)o1,25*
COc1ccc(C2CC(=O)C3=C(C2)Nc2nnnn2C3c2cc(OC)c(OC)c(OC)c2)cc1 (stereo not drawn),59
Nc1nnc(-c2cccs2)o1,69
O=C1C=CC(=O)N1c1cc(F)c(Br)cc1F,65
COC(=O)c1sc(-c2ccccc2)cc1NC(=O)c1cc2c(ccc3ccccc32)oc1=O,31*
O=C(c1ccno1)N1CCN(C2c3ccccc3-c3ccccc32)CC1,-13*!
O=C(Nc1csc(-c2ccc(Oc3ccc(-c4nc(NC(=O)c5nc6ccccc6s5)cs4)cc3)cc2)n1)c1nc2ccccc2s1,31*
O=C(/C=C/c1cccs1)Nc1nccs1,60
CSc1c2c(c(C#N)c3nc4ccccc4n13)CCCC2,73
COc1ccc(Nc2c(Cl)cc(OC)cc2Cl)cc1,58
